# Reference: paper PMC7862700, “An all-to-all approach to the identification of sequence-specific readers for epigenetic DNA modifications on cytosine”
# How the values were obtained:
# Assay in all cases: DAPPL (digital affinity profiling via proximity ligation, sequencing); 10 mM Tris-HCl pH 7.5, 50 mM NaCl, 1 mM DTT, 4% glycerol, room temperature, 30 min; GST-TFs on glutathione beads, 16-mer random dsDNA library, 0.1% formaldehyde crosslink after washing; high values mean tight binding
# Conditions in all cases: protein: recombinant; tags: N-terminal GST; dsDNA, one strand shown
# [1] = target: T1, FLI1 (Homo sapiens, UniProt Q01543 1-452)
# T1 sequence: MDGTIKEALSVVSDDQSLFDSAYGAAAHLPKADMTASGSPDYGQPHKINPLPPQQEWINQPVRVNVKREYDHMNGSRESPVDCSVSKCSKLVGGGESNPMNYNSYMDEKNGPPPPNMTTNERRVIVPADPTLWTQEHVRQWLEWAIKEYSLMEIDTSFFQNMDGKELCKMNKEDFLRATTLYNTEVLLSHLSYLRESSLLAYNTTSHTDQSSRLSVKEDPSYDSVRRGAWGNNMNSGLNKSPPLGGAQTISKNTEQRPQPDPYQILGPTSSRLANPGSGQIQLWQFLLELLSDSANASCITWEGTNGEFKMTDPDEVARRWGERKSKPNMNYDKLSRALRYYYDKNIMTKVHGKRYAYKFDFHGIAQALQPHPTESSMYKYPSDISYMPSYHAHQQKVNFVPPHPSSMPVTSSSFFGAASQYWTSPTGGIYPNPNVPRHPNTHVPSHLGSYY
# In short: (§1)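 Human transcription factors were made in yeast as GST fusions, captured on glutathione beads and barcoded with DNA. With a tag-only sample included, the pool was incubated with 200 nmole of a random double-stranded 16-mer DNA library in Tris/NaCl/DTT/glycerol buffer at room temperature for 30 min, then crosslinked with 0.1% formaldehyde after washing, ligated by proximity, amplified and sequenced. For binding signal, each hexamer's read frequency for a factor is divided by its frequency for the tag-only sample.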
# [2] = target: T2, ELK4 (Homo sapiens, UniProt P28324-2 1-405)
# T2 sequence: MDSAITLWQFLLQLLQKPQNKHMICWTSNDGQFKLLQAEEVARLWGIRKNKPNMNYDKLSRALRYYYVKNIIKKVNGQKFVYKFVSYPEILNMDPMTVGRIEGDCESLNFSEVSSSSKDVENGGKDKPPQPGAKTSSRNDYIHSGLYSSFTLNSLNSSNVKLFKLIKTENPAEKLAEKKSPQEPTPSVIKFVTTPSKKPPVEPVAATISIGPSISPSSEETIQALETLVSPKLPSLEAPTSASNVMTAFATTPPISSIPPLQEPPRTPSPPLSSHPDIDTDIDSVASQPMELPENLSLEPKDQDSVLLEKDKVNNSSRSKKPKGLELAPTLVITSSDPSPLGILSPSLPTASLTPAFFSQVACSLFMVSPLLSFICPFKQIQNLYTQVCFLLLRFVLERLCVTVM
# In short: as §1
# [3] = target: T3, ETV2 (Homo sapiens, UniProt O00321 1-342)
# T3 sequence: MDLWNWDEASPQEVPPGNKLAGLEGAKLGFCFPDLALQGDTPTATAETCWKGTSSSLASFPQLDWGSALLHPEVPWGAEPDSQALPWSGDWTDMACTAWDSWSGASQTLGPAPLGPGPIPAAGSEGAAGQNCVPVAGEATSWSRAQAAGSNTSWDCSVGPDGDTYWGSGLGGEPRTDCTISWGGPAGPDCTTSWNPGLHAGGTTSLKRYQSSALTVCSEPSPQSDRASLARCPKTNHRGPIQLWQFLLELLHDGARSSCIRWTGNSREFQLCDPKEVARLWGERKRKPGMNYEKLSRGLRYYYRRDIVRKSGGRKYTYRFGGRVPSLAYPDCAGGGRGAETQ
# In short: as §1
# [4] = target: T4, ELF3 (Homo sapiens, UniProt P78545 1-371)
# T4 sequence: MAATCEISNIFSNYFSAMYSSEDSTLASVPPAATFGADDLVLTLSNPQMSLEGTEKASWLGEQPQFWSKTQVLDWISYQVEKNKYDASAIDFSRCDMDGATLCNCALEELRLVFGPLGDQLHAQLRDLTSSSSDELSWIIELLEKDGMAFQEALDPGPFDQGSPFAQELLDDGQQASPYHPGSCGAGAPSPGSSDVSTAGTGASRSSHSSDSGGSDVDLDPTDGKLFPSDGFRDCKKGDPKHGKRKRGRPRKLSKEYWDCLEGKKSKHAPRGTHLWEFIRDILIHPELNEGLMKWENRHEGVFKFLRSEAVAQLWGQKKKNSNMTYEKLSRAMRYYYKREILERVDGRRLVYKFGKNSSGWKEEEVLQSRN
# In short: as §1
# [5] = target: ETV1 (Homo sapiens, UniProt P50549 1-477)
# Sequence of ETV1 (P50549 whole entry): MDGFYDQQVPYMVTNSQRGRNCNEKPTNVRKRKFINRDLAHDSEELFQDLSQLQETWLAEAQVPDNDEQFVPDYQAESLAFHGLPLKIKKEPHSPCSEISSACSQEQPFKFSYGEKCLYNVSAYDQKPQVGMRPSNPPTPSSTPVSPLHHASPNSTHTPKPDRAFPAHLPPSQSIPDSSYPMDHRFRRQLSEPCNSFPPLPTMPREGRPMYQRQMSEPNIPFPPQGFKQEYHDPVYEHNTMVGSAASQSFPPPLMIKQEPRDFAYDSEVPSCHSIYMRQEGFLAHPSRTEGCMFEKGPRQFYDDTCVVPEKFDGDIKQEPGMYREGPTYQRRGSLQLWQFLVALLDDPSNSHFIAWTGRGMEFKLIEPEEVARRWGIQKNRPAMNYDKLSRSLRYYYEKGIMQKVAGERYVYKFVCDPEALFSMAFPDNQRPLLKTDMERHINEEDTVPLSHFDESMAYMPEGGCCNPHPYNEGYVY
# In short: as §1
# [6] = target: T5, ERF (Homo sapiens, UniProt P50548 1-548)
# T5 sequence: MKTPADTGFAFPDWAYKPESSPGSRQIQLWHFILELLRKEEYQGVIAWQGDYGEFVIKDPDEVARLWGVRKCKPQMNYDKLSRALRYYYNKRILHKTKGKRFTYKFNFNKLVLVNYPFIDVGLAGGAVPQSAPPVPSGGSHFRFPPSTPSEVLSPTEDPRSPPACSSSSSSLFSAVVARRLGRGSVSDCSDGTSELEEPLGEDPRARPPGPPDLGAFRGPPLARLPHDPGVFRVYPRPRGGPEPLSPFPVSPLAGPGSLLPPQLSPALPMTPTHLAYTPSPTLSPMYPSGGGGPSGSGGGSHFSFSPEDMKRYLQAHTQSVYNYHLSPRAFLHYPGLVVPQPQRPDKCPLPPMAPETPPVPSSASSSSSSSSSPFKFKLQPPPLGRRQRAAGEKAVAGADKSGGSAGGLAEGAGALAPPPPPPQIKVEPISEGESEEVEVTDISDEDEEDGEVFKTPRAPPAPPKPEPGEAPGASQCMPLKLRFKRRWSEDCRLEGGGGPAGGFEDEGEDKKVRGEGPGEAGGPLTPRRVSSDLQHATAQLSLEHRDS
# In short: as §1
# [7] = target: T6, ETV3L (Homo sapiens, UniProt Q6ZN32 1-361)
# T6 sequence: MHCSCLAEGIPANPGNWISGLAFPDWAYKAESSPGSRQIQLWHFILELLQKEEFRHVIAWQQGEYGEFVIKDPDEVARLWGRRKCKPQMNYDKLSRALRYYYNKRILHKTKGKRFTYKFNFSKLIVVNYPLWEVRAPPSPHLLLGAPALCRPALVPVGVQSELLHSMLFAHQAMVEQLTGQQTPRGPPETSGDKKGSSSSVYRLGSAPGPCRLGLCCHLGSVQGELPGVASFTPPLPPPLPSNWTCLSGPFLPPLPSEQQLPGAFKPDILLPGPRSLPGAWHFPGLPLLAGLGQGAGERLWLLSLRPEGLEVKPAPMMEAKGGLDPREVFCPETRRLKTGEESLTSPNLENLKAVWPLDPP
# In short: as §1
# [8] = target: T7, ELK1 (Homo sapiens, UniProt P19419 1-428)
# T7 sequence: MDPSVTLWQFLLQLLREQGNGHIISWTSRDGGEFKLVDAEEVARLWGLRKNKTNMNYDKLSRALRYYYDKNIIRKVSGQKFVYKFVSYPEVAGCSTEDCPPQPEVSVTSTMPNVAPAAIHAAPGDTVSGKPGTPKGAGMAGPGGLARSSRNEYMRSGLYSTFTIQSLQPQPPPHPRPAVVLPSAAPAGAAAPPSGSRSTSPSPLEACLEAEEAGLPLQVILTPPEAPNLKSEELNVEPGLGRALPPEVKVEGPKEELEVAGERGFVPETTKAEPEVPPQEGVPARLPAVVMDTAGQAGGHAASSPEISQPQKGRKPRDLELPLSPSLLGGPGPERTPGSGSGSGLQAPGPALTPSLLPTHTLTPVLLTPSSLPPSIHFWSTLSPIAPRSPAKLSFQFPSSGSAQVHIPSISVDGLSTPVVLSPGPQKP
# In short: as §1
# [9] = target: T8, GABPA (Homo sapiens, UniProt Q06546 1-454)
# T8 sequence: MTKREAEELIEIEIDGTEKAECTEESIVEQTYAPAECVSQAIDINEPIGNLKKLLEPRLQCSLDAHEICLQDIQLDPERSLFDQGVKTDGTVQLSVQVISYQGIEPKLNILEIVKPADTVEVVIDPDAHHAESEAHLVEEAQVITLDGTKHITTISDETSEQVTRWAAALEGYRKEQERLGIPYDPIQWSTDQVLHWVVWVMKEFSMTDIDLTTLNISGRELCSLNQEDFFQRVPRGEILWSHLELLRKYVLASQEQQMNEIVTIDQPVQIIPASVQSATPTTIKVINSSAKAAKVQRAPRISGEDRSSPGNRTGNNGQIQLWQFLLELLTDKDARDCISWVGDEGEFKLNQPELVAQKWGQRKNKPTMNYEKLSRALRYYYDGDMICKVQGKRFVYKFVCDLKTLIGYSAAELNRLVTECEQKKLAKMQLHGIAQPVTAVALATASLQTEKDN
# In short: as §1
# [10] = target: ELF1 (Homo sapiens, UniProt P32519 1-619)
# Sequence of ELF1 (P32519 whole entry): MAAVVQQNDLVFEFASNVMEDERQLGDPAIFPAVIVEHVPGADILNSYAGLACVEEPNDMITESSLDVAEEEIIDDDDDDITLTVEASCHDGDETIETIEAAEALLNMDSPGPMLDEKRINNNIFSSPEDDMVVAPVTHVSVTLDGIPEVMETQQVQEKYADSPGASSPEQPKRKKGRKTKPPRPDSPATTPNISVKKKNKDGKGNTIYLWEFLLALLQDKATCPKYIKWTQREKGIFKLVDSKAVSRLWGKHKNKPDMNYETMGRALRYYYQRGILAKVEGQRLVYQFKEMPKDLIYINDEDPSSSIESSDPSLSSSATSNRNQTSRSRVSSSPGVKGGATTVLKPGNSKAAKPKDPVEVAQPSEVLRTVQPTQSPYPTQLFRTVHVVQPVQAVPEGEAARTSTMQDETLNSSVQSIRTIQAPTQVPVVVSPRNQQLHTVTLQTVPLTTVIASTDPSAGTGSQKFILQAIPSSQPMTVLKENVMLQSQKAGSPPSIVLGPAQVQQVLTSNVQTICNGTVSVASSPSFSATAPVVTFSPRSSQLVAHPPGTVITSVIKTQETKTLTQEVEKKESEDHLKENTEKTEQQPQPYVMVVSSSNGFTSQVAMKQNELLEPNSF
# In short: as §1
# [11] = target: T9, EHF (Homo sapiens, UniProt Q9NZC4 1-300)
# T9 sequence: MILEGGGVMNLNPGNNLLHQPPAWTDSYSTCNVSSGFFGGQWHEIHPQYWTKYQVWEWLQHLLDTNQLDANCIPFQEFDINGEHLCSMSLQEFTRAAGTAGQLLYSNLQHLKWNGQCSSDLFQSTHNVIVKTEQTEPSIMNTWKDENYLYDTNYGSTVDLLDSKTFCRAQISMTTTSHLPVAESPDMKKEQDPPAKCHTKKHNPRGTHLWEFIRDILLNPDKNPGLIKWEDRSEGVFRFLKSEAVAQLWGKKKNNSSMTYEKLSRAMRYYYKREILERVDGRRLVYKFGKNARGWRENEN
# In short: as §1
# [12] = target: T10, ELK3 (Homo sapiens, UniProt P41970 1-407)
# T10 sequence: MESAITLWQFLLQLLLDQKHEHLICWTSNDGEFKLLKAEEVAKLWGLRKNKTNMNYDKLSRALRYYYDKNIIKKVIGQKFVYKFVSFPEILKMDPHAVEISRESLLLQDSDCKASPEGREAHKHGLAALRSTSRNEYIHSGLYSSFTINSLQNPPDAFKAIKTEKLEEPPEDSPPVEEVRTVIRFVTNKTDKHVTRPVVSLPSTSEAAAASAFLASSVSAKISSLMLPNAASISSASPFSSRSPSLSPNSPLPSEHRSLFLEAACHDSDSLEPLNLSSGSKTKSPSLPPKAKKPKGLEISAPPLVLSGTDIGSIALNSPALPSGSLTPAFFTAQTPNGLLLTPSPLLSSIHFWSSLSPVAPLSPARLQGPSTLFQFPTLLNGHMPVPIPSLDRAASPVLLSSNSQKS
# In short: as §1
# [13] = target: T11, ETV7 (Homo sapiens, UniProt Q9Y603 1-341)
# T11 sequence: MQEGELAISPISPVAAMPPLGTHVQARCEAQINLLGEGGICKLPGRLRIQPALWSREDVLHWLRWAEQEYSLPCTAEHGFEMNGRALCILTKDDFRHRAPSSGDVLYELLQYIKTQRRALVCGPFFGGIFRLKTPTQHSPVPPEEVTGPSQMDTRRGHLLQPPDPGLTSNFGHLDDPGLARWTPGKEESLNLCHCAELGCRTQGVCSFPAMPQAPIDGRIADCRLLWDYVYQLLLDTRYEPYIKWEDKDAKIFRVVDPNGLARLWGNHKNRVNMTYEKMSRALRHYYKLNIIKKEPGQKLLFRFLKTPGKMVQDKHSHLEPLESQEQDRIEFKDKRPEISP
# In short: as §1
# [14] = target: T12, ETV3 (Homo sapiens, UniProt P41162-2 1-143)
# T12 sequence: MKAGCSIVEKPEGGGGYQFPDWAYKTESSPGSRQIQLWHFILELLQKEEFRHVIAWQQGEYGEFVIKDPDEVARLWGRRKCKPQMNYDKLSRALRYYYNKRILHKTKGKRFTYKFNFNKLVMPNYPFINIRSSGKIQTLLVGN
# In short: as §1
# [15] = target: ETV6 (Homo sapiens, UniProt P41212 1-452)
# Sequence of ETV6 (P41212 whole entry): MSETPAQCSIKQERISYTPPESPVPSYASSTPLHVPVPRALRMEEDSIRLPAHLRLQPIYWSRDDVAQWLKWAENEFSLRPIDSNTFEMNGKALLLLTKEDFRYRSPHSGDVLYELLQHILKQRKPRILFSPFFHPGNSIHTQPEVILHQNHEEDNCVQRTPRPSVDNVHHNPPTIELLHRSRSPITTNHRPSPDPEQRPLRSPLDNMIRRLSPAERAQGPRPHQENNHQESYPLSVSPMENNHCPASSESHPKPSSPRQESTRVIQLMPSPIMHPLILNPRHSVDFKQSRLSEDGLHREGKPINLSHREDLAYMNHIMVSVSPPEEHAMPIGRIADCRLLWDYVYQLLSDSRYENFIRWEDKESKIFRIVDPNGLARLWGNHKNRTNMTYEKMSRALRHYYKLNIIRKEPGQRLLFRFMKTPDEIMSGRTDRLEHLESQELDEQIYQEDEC
# In short: as §1
Sequence,binding signal [1],binding signal [2],binding signal [3],binding signal [4],binding signal [5],binding signal [6],binding signal [7],binding signal [8],binding signal [9],binding signal [10],binding signal [11],binding signal [12],binding signal [13],binding signal [14],binding signal [15]
TCGTTG,"1.01 fold enrichment (6-mer frequency, TF over GST control)","1.1 fold enrichment (6-mer frequency, TF over GST control)","1.19 fold enrichment (6-mer frequency, TF over GST control)","1.07 fold enrichment (6-mer frequency, TF over GST control)","1.02 fold enrichment (6-mer frequency, TF over GST control)","1.03 fold enrichment (6-mer frequency, TF over GST control)","1.1 fold enrichment (6-mer frequency, TF over GST control)",–,–,–,–,–,–,–,–
CTGGTG,"1.01 fold enrichment (6-mer frequency, TF over GST control)",–,–,"1.09 fold enrichment (6-mer frequency, TF over GST control)",–,"1.05 fold enrichment (6-mer frequency, TF over GST control)","1.06 fold enrichment (6-mer frequency, TF over GST control)","1.05 fold enrichment (6-mer frequency, TF over GST control)","1.01 fold enrichment (6-mer frequency, TF over GST control)","1.02 fold enrichment (6-mer frequency, TF over GST control)","1.09 fold enrichment (6-mer frequency, TF over GST control)","1.15 fold enrichment (6-mer frequency, TF over GST control)","1.04 fold enrichment (6-mer frequency, TF over GST control)","1.03 fold enrichment (6-mer frequency, TF over GST control)","1.03 fold enrichment (6-mer frequency, TF over GST control)"
